MazEF act: activators of E. coli MazEF toxin-antitoxin RNase, primary screen, biochemical, fluorescence, uHTS | FAM/BHQ RNA-DNA oligo cleavage fluorescence, 5 h | activation, % at 20 µM | 350,000 compounds, 0.32% hits | AID 504720, 2011; in the data active = activation above about 50%
Target sequence (P0AE70 whole entry, looked up): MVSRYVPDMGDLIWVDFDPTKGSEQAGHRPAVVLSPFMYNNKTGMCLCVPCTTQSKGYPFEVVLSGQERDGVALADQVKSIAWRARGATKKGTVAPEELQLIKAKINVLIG
Mtb betalactam: beta-lactam sensitization of Mtb H37Rv, H37Rv; M. tuberculosis H37Rv growth with meropenem, percent inhibition; inhibition, % at 25 µM; AID 434955, 2010; 330,000 compounds, 0.27% hits; call rule not given here;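 also: growth measured after seven days incubation then overnight dye step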
GDH-TPI counter: GDH-TPI coupling enzyme inhibitors, primary screen, artefact control for M. tuberculosis FBA inhibitor project, biochemical, absorbance, full deck. AID 588335, 2011. inhibition, % at 4.8 µM. GDH-TPI coupled enzyme counterscreen, NADH absorbance. 360,000 compounds, 1.2% hits
Mtb FBA inh: Mtb FBA enzyme inhibitors, primary screen, biochemical, fluorescence, strain H37Rv | AID 588726, 2011 | 360,000 compounds, 2.3% hits | purified M. tuberculosis FBA, fluorescence read-out | inhibition, % at 1 µM; in the data active = inhibition above about 27%
Target sequence (P9WQA3 whole entry, looked up): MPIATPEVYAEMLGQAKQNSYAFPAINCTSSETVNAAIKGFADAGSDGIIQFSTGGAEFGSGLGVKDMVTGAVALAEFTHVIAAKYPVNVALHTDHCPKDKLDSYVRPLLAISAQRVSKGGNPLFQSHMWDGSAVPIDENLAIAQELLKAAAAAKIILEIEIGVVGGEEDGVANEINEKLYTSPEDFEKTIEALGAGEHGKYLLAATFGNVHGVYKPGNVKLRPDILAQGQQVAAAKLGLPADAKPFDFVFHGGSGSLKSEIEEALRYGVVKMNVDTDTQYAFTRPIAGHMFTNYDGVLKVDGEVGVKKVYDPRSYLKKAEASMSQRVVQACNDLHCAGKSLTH
CCHFV vOTU inh: CCHFV vOTU protease inhibitors, primary screen, biochemical, Pep-AMC substrate, fluorescence | inhibition, % at 11.5 µM | 370,000 compounds, 0.55% hits | AID 651958, 2012
Of the large screens only hits and unclear results are named; the others gave an inactive call. Only some compounds are listed: those with a hit (about 4% of all), similar ones and a draw of the others. Rule as the data show it, unless noted: active = inhibition above about 30%; inactive = the rest.

COC(=O)C(NC(=O)c1ccccc1)=C(C)C	none
Cc1ccc(NC(=O)CN2C(=O)N/C(=C\c3cccnc3)C2=O)cc1	none
Nc1ccc(C(=O)N/N=C/c2cn(Cc3cccc(F)c3)c3ccccc23)cc1	GDH-TPI counter 32
Cc1oc2c(c(C)cc3oc(=O)c(CC(=O)N[C@H](C(=O)O)C(C)C)c(C)c32)c1C	none
COCCOC(=O)c1c(N)n(Cc2ccc(OC)cc2)c2nc3ccccc3nc12	Mtb FBA inh 171
COc1ccc(/C=N/NC(=O)c2ccc3ccccc3c2)cc1OS(=O)(=O)c1ccc(NC(C)=O)cc1	GDH-TPI counter 36
O=[N+]([O-])c1ccc(-c2cnc(SCc3ccccc3Cl)[nH]2)cc1	none
CC(C)(C)NC(=O)CCN(/N=C/c1ccncc1)C1=NS(=O)(=O)c2ccccc21	none
Cc1ccc(CNC(=O)Cn2ncn3cccc3c2=O)cc1	none
COc1ccc2c(c1)CCc1cc(C(=O)O)sc1-2	Mtb FBA inh active
Cc1cc(C)c(CSc2ncc(-c3ccc([N+](=O)[O-])cc3)[nH]2)c(C)c1	MazEF act 76
CCCOc1ccc(-c2nc(C#N)c(N3CCC(C(N)=O)CC3)o2)cc1	Mtb FBA inh active
CCOC(=O)CSC1=NC(=O)/C(=C\c2ccc(OC(C)=O)cc2)S1	MazEF act 65
COc1ccccc1NC(=O)CSc1nc2nc(C)cc(C)c2c(=O)[nH]1	MazEF act 51
Cc1nc2ccccc2c(N)c1C(=O)/C=C/c1ccccc1	GDH-TPI counter 37
COCc1cn(-c2ccc3c(c2)[C@@]2(CC(=O)N(C)C2c2ccccc2)C(=O)N3CC(C)C)nn1 (some centres undefined)	none (no result: MazEF act, Mtb betalactam, GDH-TPI counter, Mtb FBA inh)
COC(=O)C1=C(C)NC(=O)NC1c1ccc(OC)c(OC)c1 (centres undefined)	none (no result: Mtb betalactam)
COc1ccccc1N=c1oc2c(OC)cccc2cc1C(=O)NCc1ccco1	MazEF act 69 (no result: CCHFV vOTU inh)
CCOC(=O)[C@@]12CCCC3=C1N(CCC3)C(=O)[C@H]2CC(=O)NCc1cccs1	none (no result: MazEF act, Mtb betalactam, GDH-TPI counter, Mtb FBA inh)
COC(=O)/C(C#N)=C/c1ccc(-c2ccc(S(N)(=O)=O)cc2)o1	none
COc1ccc(CN2CN=C(Nc3nc4ccccc4s3)NC2)cc1	MazEF act 62.1 (no result: CCHFV vOTU inh)
O=C(N/N=C/C=C/c1ccc([N+](=O)[O-])cc1)C1COc2ccccc2O1 (centres undefined)	GDH-TPI counter 35
Cc1ccc(/C=N/NC(=S)NC2CCS(=O)(=O)C2)cc1 (centres undefined)	none
S=C(NCc1ccco1)N/N=C/c1ccccc1Cl	none
CCC1S/C(=N/N=C/c2ccco2)N(Cc2ccccc2C)C1=O (centres undefined)	none
CCCCOc1cccc(C2C(C(=O)c3ccc(C)o3)=C(O)C(=O)N2c2nnc(C)s2)c1 (centres undefined)	MazEF act 154.5 (no result: Mtb betalactam)
Cc1cc(C)n2c(Br)c(CN3CC4CC(C3)c3cccc(=O)n3C4)nc2n1 (centres undefined)	none
CC(/C=N/NC(=O)Cc1cccs1)=C\c1ccco1	GDH-TPI counter 34
Cn1nc(-c2ccc(C(=O)Nc3cccc(Cl)c3)cc2)c2ccccc2c1=O	MazEF act 101
O=C(N/N=C/c1ccc(N2CCOCC2)cc1)c1ccc(NS(=O)(=O)c2cccs2)cc1	GDH-TPI counter 35
COC(=O)C1CN(Cc2ccc(F)cc2)CCS(=O)(=O)N1Cc1ccc(C)cc1 (centres undefined)	none (no result: MazEF act, Mtb betalactam, GDH-TPI counter, Mtb FBA inh)
O=C(NCc1cccs1)c1cc2c(s1)CS(=O)(=O)C2	none
Cc1cc(OCC(=O)NC2CC(C)(C)NC(C)(C)C2)c2c(C)c(C)c(=O)oc2c1	Mtb FBA inh 131
Cc1sc(=NC(=O)c2ccco2)n(C)c1-c1ccccc1	GDH-TPI counter 39
O=C(COc1ccccc1)Nc1cccc(-c2cn3cccnc3n2)c1	Mtb FBA inh active
O=C1[C@@H](C2CCCCC2)[C@@H]2c3ccccc3C=NN2[C@@H]2c3ccccc3C=NN12	none (no result: MazEF act, Mtb betalactam, GDH-TPI counter, Mtb FBA inh)
CCN1CCN(c2cc(C)c3cc(NC(=O)c4cc(OC)cc(OC)c4)ccc3n2)CC1	GDH-TPI counter 34
Cc1ccc(Cn2cc(CN3[C@H](C)COc4cc(Br)ccc4S3(=O)=O)nn2)cc1	none (no result: MazEF act, Mtb betalactam, GDH-TPI counter, Mtb FBA inh)
Cc1cc(OCc2nn[nH]n2)c2c(-c3ccccc3)cc(=O)oc2c1	none
C=CCN=C1NC(CCc2ccccc2)C(C(=O)OC)=C(C)N1C (centres undefined)	none (no result: MazEF act, Mtb betalactam, GDH-TPI counter, Mtb FBA inh)
COc1cccc2sc(Nc3nc(-c4cc5ccccc5oc4=O)cs3)nc12	none
Cc1ccc(S(=O)(=O)c2nnn3c2nc(NCCCN2CCCC2=O)c2ccccc23)cc1C	Mtb FBA inh 31.0
COC(=O)N/N=C/c1cc(N=Nc2ccccc2)ccc1O	GDH-TPI counter 38
CC12CCC(C(=O)Nc3cccc(Cl)c3Cl)([C@H](Br)C1=O)C2(C)C (some centres undefined)	Mtb FBA inh 113
COc1ccc(Nc2nc3c(C)cccc3cc2C#N)c(OC)c1	none
CC(=O)Nc1nc2n(n1)C(c1ccccc1)C=C(c1ccccc1)N2 (centres undefined)	Mtb FBA inh 49.7 (no result: CCHFV vOTU inh)
CCNC(=O)c1cc2c(=O)n3cccc(C)c3nc2n(CCc2ccccc2)c1=N	Mtb FBA inh active
COc1ccc(Oc2c(C)oc3c(CN(C)C)c(O)ccc3c2=O)cc1	Mtb FBA inh 43
O=c1c2cc3cc(Cl)ccc3nc2ncn1CCc1c[nH]c2ccccc12	none (no result: MazEF act, Mtb betalactam, GDH-TPI counter, Mtb FBA inh)
O=C(/C=C/c1ccco1)NC(=S)Nc1cccc(-c2nc3ccccc3s2)c1	GDH-TPI counter 38
N#Cc1nc(-c2ccccc2F)oc1N1CCCC1	Mtb FBA inh active
Cc1ccccc1-c1cnc(C(O)c2ccc(Cl)cc2C)[nH]1 (centres undefined)	none (no result: MazEF act, Mtb betalactam)
CCOC(=O)N1CCC(NC(=O)CCc2c(C)nc3c(c(C)nn3-c3ccccc3)c2C)CC1	none (no result: Mtb betalactam)
COC(=O)c1ccc(/C=N/NC(=S)NC(C)C)cc1	GDH-TPI counter 48
CC(C)CN1C(=O)C[C@@]2(C(=O)N(C)c3ccc(NC(=O)c4cc(F)ccc4F)cc32)C1c1ccccc1 (some centres undefined)	none (no result: MazEF act, Mtb betalactam, GDH-TPI counter, Mtb FBA inh)
COC(=O)C1=C(C)N(C)C(=NCc2ccc(OC)cc2)NC1c1cccc(C(F)(F)F)c1 (centres undefined)	none (no result: MazEF act, Mtb betalactam, GDH-TPI counter, Mtb FBA inh)
COc1ccc(OC)c(N=c2oc3c(OC)cccc3cc2C(=O)NCc2ccco2)c1	MazEF act 76
O=S(=O)(c1cccs1)N1CN(Cc2ccc(F)cc2)c2nc3ccccc3nc21	none
CCOC(=O)C(NC(=O)c1ccccc1)=C1C=C(C)OC(C)=C1	GDH-TPI counter 42
c1ccc2nc(N3CCCC3)c(N3CCCCC3)nc2c1	none (no result: Mtb betalactam)
COc1cc(/C=N/NC(=O)c2cc3ccccc3[nH]2)ccc1O	GDH-TPI counter 41
CC(C)(C)N1Cc2nnn(Cc3ccccc3)c2-c2cc(F)ccc2S1(=O)=O	none (no result: MazEF act, Mtb betalactam, GDH-TPI counter, Mtb FBA inh)
CCCc1nnc(SCC(=O)O)n1CC	none
O=C(O)c1ccc(-n2cccc2/C=N\NC(=O)c2cc3cc(Br)ccc3o2)cc1	GDH-TPI counter 35.9

Screening data (PubChem BioAssay)
